Experiment [1] is described as follows: antimalarial activity against Dd2 strain (AID 2302;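 active means growth inhibition above 50% at the single 2 µM test dose, taken to imply half-maximal potency below 2 µM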;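 further: 0% = DMSO untreated growth and 100% = chloroquine plus artemisinin killed control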). The conditions noted are these: P. falciparum Dd2 in RBCs, LDH growth readout, 72 h; at 2 µM; stronger effect = higher value.
Experiment [2] can be described thus: HepG2 cytotoxicity, primary screen, cytotoxicity control for P. falciparum antimalarial project, cell-based, ATP luminescence (AID 2303;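 active means inhibition above 50%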;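 further: 0% = DMSO wells and 100% = digitonin-killed cells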). The conditions noted are these: HepG2 viability, 24-48 h, at 10 µM, stronger effect = higher value.
Experiment [3] addresses L-lactate dehydrogenase (Plasmodium falciparum (isolate CDC / Honduras)) (UniProt Q27743). Kind of experiment: PfLDH activity inhibition – cell lysate, 3D7 strain, counter-screen for P. falciparum growth inhibition project (AID 2304).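 Further: 0% = vehicle and 100% = reference inhibitor.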 The conditions noted are these: P. falciparum 3D7 crude extract, LDH APAD/NBT absorbance; at 2 µM; stronger effect = higher value.
Experiment [4] is described as follows: inhibition of 3D7 malaria parasite growth – strain 3D7 (AID 2306).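 Further: 0% = DMSO wells and 100% = chloroquine plus artemisinin control wells.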 The conditions noted are these: P. falciparum 3D7 erythrocytic growth, LDH absorbance, 72 h; at 2 µM; stronger effect = higher value.
Experiment [5] has as its target Calcium-dependent protein kinase 1 (Plasmodium falciparum (isolate 3D7)) (UniProt P62344). The experiment is described as follows: PfCDPK1 kinase inhibitors, biochemical, TCAMS library (AID 1159585; cut-off not given, nearly all actives have IC50 up to about 0.98 µM;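 further: inhibitors leave more ATP so luminescence rises with inhibition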). Particulars: recombinant PfCDPK1, Kinase-Glo ATP depletion luminescence. In general terms: Kinase-Glo reads ATP consumption through a luciferase reaction.
The target of experiment [6] is Plasmodium falciparum protein kinase 6 (PK6, PF3D7_1337100) (UniProt Q8IDW1). Kind of experiment: PfPK6 kinase inhibitors, biochemical, TCAMS library (AID 1159586). The conditions noted are these: recombinant PfPK6, Kinase-Glo ATP depletion luminescence.
Plasmodium falciparum protein kinase 6 (PK6, PF3D7_1337100), sequence (Q8IDW1 1-305): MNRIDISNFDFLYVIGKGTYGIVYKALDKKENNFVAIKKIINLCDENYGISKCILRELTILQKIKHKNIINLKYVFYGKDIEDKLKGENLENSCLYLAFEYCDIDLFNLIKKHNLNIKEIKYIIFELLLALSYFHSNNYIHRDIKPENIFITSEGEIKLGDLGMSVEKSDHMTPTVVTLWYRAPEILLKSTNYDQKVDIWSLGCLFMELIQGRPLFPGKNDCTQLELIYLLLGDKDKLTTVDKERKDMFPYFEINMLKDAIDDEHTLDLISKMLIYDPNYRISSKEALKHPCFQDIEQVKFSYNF
For experiment [7], the target named is Protein kinase 7 (PK7), Plasmodium falciparum 3D7 (PF3D7_0213400) (UniProt Q7YTF7). Kind of experiment: inhibition of Plasmodium PK7 catalytic activity – biochemical, TCAMS antimalarial set, Kinase-Glo luminescence (AID 1159587). The conditions noted are these: recombinant PfPK7, Kinase-Glo ATP depletion luminescence.
Protein kinase 7 (PK7), Plasmodium falciparum 3D7 (PF3D7_0213400), sequence (Q7YTF7 1-343): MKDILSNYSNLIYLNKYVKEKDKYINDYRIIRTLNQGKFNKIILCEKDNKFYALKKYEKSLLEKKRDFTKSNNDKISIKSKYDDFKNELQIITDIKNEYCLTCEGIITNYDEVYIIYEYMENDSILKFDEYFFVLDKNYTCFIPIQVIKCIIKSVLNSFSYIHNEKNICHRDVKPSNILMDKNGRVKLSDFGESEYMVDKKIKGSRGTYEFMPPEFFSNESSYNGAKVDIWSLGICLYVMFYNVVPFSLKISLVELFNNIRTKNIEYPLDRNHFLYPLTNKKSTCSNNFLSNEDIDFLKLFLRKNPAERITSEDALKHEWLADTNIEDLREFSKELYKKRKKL
The target of experiment [8] is Calcium-dependent protein kinase 4 (Plasmodium falciparum (isolate 3D7)) (UniProt Q8IBS5). Kind of experiment: PfCDPK4 kinase inhibitors, biochemical, TCAMS library (AID 1159588; cut-off not given, nearly all actives have IC50 up to about 0.91 µM). The conditions noted are these: recombinant PfCDPK4, Kinase-Glo ATP depletion luminescence.
Calcium-dependent protein kinase 4 (Plasmodium falciparum (isolate 3D7)), sequence (Q8IBS5 whole entry, looked up): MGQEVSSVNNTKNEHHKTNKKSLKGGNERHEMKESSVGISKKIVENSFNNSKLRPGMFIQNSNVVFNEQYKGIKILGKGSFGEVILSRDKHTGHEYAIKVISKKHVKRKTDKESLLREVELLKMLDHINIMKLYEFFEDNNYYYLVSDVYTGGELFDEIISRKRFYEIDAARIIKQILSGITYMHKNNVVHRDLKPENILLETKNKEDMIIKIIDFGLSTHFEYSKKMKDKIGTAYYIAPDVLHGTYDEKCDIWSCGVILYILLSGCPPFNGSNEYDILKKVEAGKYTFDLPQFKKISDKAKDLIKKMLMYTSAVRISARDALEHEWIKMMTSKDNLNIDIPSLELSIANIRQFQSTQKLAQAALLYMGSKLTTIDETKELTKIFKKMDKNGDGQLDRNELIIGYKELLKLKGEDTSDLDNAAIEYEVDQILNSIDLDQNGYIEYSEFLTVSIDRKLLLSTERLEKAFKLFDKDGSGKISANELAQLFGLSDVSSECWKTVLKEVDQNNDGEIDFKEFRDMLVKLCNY

We go through 3 compounds from PubChem BioAssay.

Values without a mark were called inactive. For part of these data: Entries with a potency or affinity are not part of this list. Active and inactive are the calls of the source. Unless noted, how the calls were made is not given here.

Calcium-dependent protein kinase 1 (Plasmodium falciparum (isolate 3D7)), sequence (P62344 whole entry, looked up): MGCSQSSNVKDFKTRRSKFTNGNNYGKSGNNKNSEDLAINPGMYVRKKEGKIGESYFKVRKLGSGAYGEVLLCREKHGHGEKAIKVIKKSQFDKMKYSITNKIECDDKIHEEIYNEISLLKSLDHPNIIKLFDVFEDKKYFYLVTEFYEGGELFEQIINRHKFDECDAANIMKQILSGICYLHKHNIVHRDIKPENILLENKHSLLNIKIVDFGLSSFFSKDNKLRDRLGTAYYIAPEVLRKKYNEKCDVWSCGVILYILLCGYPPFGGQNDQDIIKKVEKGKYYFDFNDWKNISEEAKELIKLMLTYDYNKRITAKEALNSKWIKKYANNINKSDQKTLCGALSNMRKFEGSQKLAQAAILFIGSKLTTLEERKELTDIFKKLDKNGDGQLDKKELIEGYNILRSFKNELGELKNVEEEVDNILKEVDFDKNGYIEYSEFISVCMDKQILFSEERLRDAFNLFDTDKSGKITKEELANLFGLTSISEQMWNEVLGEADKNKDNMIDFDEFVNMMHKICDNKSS
L-lactate dehydrogenase (Plasmodium falciparum (isolate CDC / Honduras)), sequence (Q27743 whole entry, looked up): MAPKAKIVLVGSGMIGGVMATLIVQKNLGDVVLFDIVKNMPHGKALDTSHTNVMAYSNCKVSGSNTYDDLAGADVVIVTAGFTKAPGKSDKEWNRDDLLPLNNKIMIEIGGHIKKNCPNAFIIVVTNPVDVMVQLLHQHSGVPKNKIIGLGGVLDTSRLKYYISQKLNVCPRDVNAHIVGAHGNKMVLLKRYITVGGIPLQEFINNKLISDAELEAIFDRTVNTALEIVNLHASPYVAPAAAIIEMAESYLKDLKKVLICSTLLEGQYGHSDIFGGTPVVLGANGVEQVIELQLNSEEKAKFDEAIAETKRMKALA

Turning to `O=C(Nc1ccc(-c2ccccc2)cc1)Nc1cccc(Cn2ncc(N3CCCNCC3)c(Cl)c2=O)c1`, the growth inhibition in experiment [1] is 52% (active); in experiment [4], 102% (active). The inhibition (in general, the relative decrease from the control value, in per cent) in experiment [2] is 14%; in experiment [3], -1%. The outcome in experiment [5], in experiment [6], in experiment [7] and in experiment [8] was inactive.
With `CC(=O)N[C@H](C(=O)Nc1ccc(-c2cccc(-c3nc4c(C)cccc4[nH]3)c2)cc1)C(C)C`, the growth inhibition was 10% in experiment [1] and 89% (active) in experiment [4]. Also, the figures for the inhibition in experiment [2] and in experiment [3] were 9% and 2%, respectively. The outcome in experiment [5], in experiment [6], in experiment [7] and in experiment [8] was inactive.
For the compound `CCCCn1c(Sc2ccc(C#N)c([N+](=O)[O-])c2)nnc1-c1ccc(OC)cc1`, the values for the growth inhibition in experiment [1] and in experiment [4] were 61% (active) and 93% (active), respectively. Moreover, the inhibition in experiment [2] is 12%; in experiment [3], 0%. Further, the result in experiment [5], in experiment [6], in experiment [7] and in experiment [8] was inactive.
